Assay results reported in article PMC7862700, “An all-to-all approach to the identification of sequence-specific readers for epigenetic DNA modifications on cytosine”.

Columns and labels:
Experiment in all cases: DAPPL (digital affinity profiling via proximity ligation, sequencing); 10 mM Tris-HCl pH 7.5, 50 mM NaCl, 1 mM DTT, 4% glycerol, room temperature, 30 min; GST-TFs on glutathione beads, 16-mer random dsDNA library, 0.1% formaldehyde crosslink after washing; high values mean tight binding
FEV = target: T1, FEV (Homo sapiens, UniProt Q99581 1-238); settings: protein: recombinant; tags: N-terminal GST; dsDNA, one strand shown
T1 sequence: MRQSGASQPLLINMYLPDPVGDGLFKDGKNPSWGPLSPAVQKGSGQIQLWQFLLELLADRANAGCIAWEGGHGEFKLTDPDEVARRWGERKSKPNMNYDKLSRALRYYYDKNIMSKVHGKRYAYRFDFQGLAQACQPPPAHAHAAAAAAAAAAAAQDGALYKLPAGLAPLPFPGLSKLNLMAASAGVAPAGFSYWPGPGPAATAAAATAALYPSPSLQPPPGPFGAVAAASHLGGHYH
Method in brief: (§1)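 The binding signal reported is, for every hexamer, its read frequency for a factor over its read frequency for the tag-only sample. Reads came from pools of yeast-expressed, GST-fused human transcription factors on glutathione beads, barcoded with DNA and mixed with that sample, which were incubated with 200 nmole of a random double-stranded 16-mer DNA library in Tris/NaCl/DTT/glycerol buffer at room temperature for 30 min. After washing, the pools were crosslinked with 0.1% formaldehyde, proximity-ligated with BsaI/T4 ligase for 1 h at 37 °C, PCR-amplified and sequenced on an Illumina NextSeq500.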

ETV5 = ETV5 (Homo sapiens, UniProt P41161 1-510); settings: protein: recombinant; tags: N-terminal GST; dsDNA, one strand shown
Sequence of ETV5 (P41161 whole entry): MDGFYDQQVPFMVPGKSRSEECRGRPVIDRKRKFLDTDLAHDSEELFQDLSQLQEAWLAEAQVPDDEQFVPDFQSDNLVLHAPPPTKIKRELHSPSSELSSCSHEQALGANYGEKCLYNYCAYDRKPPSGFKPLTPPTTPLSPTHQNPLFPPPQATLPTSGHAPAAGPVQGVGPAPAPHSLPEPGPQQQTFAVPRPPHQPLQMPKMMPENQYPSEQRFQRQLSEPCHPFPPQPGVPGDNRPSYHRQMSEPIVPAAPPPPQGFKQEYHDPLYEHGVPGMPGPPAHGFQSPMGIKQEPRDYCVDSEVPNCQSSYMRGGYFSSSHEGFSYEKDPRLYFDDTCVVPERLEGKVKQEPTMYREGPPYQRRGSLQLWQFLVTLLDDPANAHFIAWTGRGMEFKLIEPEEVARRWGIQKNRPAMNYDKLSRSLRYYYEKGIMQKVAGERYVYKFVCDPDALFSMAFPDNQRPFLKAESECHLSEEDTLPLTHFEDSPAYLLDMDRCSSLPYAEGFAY
Method in brief: as §1

HSF1 = HSF1 (Homo sapiens, UniProt Q00613 1-529); settings: protein: recombinant; tags: N-terminal GST; chain copies: 3; dsDNA, one strand shown
Sequence of HSF1 (Q00613 whole entry): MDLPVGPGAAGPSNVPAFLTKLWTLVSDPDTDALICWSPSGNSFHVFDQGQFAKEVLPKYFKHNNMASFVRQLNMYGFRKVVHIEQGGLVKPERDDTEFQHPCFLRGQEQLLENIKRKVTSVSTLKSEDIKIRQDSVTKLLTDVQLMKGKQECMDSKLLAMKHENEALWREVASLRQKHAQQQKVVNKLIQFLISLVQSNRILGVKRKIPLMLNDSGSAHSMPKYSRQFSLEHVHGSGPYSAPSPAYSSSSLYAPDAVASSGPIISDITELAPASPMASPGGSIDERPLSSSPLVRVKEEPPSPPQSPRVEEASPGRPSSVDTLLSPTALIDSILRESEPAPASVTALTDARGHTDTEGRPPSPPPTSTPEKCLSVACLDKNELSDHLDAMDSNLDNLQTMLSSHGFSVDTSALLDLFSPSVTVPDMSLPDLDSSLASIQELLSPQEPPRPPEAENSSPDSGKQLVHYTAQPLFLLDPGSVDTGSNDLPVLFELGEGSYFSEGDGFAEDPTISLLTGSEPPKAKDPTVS
Method in brief: as §1

SPIC = target: T2, SPIC (Homo sapiens, UniProt Q8N5J4 1-248); settings: protein: recombinant; tags: N-terminal GST; dsDNA, one strand shown
T2 sequence: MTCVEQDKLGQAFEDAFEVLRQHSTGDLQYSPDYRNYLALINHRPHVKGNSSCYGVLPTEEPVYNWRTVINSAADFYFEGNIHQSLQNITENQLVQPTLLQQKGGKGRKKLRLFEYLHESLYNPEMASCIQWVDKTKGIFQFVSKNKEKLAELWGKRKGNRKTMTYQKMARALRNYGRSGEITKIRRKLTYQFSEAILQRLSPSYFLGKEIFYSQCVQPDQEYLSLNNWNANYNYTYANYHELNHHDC
Method in brief: as §1

ELF4 = ELF4 (Homo sapiens, UniProt Q99607 1-663); settings: protein: recombinant; tags: N-terminal GST; dsDNA, one strand shown
Sequence of ELF4 (Q99607 whole entry): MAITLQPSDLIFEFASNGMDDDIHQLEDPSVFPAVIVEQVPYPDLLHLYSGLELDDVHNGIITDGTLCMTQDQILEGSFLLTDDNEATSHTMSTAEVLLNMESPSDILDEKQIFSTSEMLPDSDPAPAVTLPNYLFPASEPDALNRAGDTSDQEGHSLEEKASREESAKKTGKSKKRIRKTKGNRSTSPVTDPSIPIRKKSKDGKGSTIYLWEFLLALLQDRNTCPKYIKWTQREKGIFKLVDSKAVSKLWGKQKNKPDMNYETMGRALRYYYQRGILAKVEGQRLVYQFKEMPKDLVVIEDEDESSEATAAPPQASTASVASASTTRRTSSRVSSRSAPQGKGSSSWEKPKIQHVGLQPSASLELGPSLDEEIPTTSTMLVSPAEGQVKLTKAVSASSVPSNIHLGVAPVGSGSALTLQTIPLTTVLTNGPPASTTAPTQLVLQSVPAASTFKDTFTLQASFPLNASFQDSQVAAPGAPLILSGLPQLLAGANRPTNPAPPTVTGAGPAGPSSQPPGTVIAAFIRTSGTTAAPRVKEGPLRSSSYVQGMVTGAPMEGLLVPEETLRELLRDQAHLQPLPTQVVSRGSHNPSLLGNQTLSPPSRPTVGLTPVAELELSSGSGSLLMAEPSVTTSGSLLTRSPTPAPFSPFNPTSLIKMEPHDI
Method in brief: as §1

ELK4 = target: T3, ELK4 (Homo sapiens, UniProt P28324-2 1-405); settings: protein: recombinant; tags: N-terminal GST; dsDNA, one strand shown
T3 sequence: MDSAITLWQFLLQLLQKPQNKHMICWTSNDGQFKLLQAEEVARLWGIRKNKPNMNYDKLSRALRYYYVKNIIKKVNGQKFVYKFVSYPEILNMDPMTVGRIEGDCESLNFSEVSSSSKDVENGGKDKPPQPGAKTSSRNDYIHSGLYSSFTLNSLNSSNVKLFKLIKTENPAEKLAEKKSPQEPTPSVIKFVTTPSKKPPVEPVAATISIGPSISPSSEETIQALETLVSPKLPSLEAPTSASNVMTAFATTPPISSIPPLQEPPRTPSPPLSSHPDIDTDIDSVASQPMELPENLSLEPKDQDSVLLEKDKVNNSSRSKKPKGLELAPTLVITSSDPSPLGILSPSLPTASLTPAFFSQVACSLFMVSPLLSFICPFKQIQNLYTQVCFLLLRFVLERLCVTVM
Method in brief: as §1

ETV2 = target: T4, ETV2 (Homo sapiens, UniProt O00321 1-342); settings: protein: recombinant; tags: N-terminal GST; dsDNA, one strand shown
T4 sequence: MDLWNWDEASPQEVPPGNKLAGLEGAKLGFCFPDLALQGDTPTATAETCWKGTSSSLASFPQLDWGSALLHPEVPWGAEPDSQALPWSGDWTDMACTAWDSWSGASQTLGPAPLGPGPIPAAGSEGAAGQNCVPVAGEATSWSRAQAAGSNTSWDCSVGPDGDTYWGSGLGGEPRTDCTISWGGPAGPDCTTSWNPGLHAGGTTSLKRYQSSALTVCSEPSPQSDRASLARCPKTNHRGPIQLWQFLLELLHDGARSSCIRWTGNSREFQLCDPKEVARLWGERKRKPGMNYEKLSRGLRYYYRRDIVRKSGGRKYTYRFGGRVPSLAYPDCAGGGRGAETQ
Method in brief: as §1

ELF3 = target: T5, ELF3 (Homo sapiens, UniProt P78545 1-371); settings: protein: recombinant; tags: N-terminal GST; dsDNA, one strand shown
T5 sequence: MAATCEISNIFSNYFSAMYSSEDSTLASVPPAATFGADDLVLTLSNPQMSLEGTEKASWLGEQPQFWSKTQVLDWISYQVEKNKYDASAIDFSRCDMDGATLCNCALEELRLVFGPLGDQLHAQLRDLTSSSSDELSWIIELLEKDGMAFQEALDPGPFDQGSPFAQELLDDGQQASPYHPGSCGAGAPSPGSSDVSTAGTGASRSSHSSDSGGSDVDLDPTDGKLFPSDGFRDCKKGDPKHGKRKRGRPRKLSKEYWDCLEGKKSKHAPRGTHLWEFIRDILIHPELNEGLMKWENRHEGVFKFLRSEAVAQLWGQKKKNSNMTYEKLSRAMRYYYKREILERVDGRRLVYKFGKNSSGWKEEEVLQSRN
Method in brief: as §1

CRX = CRX (Homo sapiens, UniProt O43186 1-299); settings: protein: recombinant; tags: N-terminal GST; dsDNA, one strand shown
Sequence of CRX (O43186 whole entry): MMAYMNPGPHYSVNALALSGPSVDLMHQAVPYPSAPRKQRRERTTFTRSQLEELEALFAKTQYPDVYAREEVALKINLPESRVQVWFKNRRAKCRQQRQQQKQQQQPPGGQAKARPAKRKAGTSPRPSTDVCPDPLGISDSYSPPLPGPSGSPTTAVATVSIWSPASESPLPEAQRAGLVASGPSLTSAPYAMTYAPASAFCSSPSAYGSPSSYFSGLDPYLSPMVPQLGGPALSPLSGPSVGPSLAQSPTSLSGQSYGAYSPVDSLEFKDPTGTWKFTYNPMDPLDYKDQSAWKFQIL
Method in brief: as §1

ETV1 = ETV1 (Homo sapiens, UniProt P50549 1-477); settings: protein: recombinant; tags: N-terminal GST; dsDNA, one strand shown
Sequence of ETV1 (P50549 whole entry): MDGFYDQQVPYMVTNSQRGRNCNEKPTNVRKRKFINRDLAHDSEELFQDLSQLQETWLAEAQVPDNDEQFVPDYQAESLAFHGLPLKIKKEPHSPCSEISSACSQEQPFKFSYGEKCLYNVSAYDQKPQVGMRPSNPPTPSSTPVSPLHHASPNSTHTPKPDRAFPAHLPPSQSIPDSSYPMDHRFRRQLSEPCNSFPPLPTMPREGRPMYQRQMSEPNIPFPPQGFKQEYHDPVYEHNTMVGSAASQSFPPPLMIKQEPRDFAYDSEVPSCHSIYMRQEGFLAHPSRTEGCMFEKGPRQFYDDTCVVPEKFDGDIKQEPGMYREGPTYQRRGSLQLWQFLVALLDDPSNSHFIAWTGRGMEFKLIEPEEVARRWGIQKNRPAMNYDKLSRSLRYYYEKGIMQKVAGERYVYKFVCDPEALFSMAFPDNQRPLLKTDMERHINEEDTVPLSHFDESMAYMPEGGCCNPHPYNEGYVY
Method in brief: as §1

ERF = target: T6, ERF (Homo sapiens, UniProt P50548 1-548); settings: protein: recombinant; tags: N-terminal GST; dsDNA, one strand shown
T6 sequence: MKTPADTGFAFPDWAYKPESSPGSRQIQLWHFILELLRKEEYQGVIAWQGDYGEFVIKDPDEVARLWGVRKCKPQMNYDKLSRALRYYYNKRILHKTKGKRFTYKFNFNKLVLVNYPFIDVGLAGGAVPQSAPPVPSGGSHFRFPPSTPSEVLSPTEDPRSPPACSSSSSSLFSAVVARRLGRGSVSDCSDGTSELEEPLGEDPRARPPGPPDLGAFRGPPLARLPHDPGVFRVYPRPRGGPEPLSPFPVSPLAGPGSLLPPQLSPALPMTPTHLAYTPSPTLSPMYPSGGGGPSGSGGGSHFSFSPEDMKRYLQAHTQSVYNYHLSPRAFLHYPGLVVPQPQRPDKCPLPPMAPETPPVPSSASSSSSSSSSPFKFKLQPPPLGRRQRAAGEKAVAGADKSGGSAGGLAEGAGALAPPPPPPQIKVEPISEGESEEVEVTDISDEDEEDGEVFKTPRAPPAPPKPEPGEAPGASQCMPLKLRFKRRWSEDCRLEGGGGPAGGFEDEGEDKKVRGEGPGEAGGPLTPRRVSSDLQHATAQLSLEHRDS
Method in brief: as §1

ETV3L = target: T7, ETV3L (Homo sapiens, UniProt Q6ZN32 1-361); settings: protein: recombinant; tags: N-terminal GST; dsDNA, one strand shown
T7 sequence: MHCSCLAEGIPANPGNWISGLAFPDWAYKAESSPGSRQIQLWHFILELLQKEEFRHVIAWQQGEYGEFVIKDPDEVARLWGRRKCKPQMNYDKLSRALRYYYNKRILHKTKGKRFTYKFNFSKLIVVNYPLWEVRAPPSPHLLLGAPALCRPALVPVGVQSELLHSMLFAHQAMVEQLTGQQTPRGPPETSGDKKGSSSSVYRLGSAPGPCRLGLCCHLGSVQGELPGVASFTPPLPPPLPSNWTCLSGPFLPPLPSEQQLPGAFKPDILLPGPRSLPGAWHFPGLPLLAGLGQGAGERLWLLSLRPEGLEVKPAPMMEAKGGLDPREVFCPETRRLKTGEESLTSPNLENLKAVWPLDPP
Method in brief: as §1

ETS2 = target: T8, ETS2 (Homo sapiens, UniProt P15036 1-469); settings: protein: recombinant; tags: N-terminal GST; dsDNA, one strand shown
T8 sequence: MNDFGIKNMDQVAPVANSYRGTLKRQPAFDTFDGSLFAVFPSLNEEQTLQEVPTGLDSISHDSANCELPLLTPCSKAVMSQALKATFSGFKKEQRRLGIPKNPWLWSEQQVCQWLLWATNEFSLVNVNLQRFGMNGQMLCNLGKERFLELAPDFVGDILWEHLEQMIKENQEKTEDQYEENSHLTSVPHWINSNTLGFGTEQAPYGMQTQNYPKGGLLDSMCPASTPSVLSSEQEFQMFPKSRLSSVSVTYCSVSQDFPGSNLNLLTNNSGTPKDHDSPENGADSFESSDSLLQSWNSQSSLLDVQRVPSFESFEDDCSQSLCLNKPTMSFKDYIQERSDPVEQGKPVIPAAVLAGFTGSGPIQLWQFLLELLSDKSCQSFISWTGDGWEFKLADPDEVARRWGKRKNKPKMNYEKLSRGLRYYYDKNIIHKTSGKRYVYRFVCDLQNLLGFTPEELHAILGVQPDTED
Method in brief: as §1

SPDEF = target: T9, SPDEF (Homo sapiens, UniProt O95238 1-335); settings: protein: recombinant; tags: N-terminal GST; dsDNA, one strand shown
T9 sequence: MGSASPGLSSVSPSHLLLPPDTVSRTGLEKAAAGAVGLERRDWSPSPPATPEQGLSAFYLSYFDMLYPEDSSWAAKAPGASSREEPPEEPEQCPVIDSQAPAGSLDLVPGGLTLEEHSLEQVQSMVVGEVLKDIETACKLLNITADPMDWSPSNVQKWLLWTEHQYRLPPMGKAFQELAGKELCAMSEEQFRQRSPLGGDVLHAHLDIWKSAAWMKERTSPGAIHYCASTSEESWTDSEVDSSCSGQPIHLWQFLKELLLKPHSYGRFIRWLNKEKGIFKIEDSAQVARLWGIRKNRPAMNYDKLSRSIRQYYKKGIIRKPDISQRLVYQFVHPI
Method in brief: as §1

ETV7 = target: T10, ETV7 (Homo sapiens, UniProt Q9Y603 1-341); settings: protein: recombinant; tags: N-terminal GST; dsDNA, one strand shown
T10 sequence: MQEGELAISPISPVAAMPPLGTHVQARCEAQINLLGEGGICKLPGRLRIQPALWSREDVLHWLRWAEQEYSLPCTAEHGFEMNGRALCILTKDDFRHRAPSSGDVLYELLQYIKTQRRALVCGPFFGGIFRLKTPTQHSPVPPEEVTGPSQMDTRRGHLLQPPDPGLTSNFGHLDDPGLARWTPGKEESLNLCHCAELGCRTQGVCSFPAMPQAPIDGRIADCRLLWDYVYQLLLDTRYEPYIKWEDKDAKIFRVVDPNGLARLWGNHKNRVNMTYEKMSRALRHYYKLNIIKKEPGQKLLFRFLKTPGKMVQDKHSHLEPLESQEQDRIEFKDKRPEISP
Method in brief: as §1

ELF5 = target: T11, ELF5 (Homo sapiens, UniProt Q9UKW6-2 1-255); settings: protein: recombinant; tags: N-terminal GST; dsDNA, one strand shown
T11 sequence: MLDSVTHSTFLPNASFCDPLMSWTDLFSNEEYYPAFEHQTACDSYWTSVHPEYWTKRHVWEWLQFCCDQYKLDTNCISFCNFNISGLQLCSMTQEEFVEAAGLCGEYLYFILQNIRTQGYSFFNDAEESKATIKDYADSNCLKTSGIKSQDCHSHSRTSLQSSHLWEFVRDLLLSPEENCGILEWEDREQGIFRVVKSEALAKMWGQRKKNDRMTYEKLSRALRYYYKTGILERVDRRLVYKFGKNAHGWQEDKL
Method in brief: as §1

ETV3 = target: T12, ETV3 (Homo sapiens, UniProt P41162-2 1-143); settings: protein: recombinant; tags: N-terminal GST; dsDNA, one strand shown
T12 sequence: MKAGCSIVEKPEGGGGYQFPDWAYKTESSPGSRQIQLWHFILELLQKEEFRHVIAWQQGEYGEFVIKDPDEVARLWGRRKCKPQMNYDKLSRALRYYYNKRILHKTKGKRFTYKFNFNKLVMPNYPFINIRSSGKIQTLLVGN
Method in brief: as §1

ETV6 = ETV6 (Homo sapiens, UniProt P41212 1-452); settings: protein: recombinant; tags: N-terminal GST; dsDNA, one strand shown
Sequence of ETV6 (P41212 whole entry): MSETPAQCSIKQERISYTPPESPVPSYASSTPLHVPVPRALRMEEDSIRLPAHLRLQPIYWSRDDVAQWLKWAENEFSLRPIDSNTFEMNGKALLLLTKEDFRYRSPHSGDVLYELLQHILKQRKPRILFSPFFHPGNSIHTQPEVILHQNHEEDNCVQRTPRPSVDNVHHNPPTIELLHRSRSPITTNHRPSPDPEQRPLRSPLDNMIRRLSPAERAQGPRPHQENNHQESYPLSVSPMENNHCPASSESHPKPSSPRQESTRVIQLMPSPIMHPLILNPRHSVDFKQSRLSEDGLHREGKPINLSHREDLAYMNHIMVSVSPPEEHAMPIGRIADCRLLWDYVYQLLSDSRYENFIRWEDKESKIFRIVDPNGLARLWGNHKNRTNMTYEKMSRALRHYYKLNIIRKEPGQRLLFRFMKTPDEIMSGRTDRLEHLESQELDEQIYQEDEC
Method in brief: as §1

## AAAGTA
FEV
  binding signal: 1.11 fold enrichment (6-mer frequency, TF over GST control)
ETV5
  binding signal: 1.09 fold enrichment (6-mer frequency, TF over GST control)
HSF1
  binding signal: 1.29 fold enrichment (6-mer frequency, TF over GST control)
SPIC
  binding signal: 1.04 fold enrichment (6-mer frequency, TF over GST control)
ELF4
  binding signal: 1.17 fold enrichment (6-mer frequency, TF over GST control)
ELK4
  binding signal: 1.13 fold enrichment (6-mer frequency, TF over GST control)
ETV2
  binding signal: 1.11 fold enrichment (6-mer frequency, TF over GST control)
ELF3
  binding signal: 1.11 fold enrichment (6-mer frequency, TF over GST control)
CRX
  binding signal: 1.35 fold enrichment (6-mer frequency, TF over GST control)
ETV1
  binding signal: 1.18 fold enrichment (6-mer frequency, TF over GST control)
ERF
  binding signal: 1.11 fold enrichment (6-mer frequency, TF over GST control)
ETV3L
  binding signal: 1.18 fold enrichment (6-mer frequency, TF over GST control)
ETS2
  binding signal: 1.17 fold enrichment (6-mer frequency, TF over GST control)
SPDEF
  binding signal: 1.13 fold enrichment (6-mer frequency, TF over GST control)
ETV7
  binding signal: 1.21 fold enrichment (6-mer frequency, TF over GST control)
ELF5
  binding signal: 1.18 fold enrichment (6-mer frequency, TF over GST control)
ETV3
  binding signal: 1.14 fold enrichment (6-mer frequency, TF over GST control)
ETV6
  binding signal: 1.15 fold enrichment (6-mer frequency, TF over GST control)
